From PubChem BioAssay (NCI)
Compounds without any hit were thinned out: in the full panel of roughly 83,000, 20% have a hit.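 In brief: 96-well plates, 48 h treatment, single concentration, percent growth endpoint.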 Active and inactive are the calls of the source. The calls were made as follows: active = growth percent below 10; inactive = the rest.

Assays:
Experiment in all cases: NCI-60 one-dose screen, 48 h (100 = growth as untreated, 0 = no growth, -100 = all killed)
Details in all cases: 10 µM unless noted
NCI-H23 lung = test system: NCI-H23 lung
NCI-H322M lung = test system: NCI-H322M lung
HOP-62 NSCLC = test system: HOP-62 NSCLC
NCI-H460 lung = test system: NCI-H460 lung
HOP-92 NSCLC = test system: HOP-92 NSCLC
A549/ATCC NSCLC = test system: A549/ATCC NSCLC
786-0 renal = test system: 786-0 renal
COLO 205 colon = test system: COLO 205 colon
DU-145 prostate = test system: DU-145 prostate
K-562 leukemia = test system: K-562 leukemia
MALME-3M melanoma = test system: MALME-3M melanoma
MDA-MB-231 breast = test system: MDA-MB-231 breast
RXF 393 renal = test system: RXF 393 renal
SF-268 CNS = test system: SF-268 CNS
SF-295 CNS = test system: SF-295 CNS
SF-539 CNS = test system: SF-539 CNS
UACC-257 melanoma = test system: UACC-257 melanoma
M14 melanoma = test system: M14 melanoma
HCT-15 colon = test system: HCT-15 colon

Measured: growth

CC(=O)c1ccc(Cc2ccc(C(C)=O)s2)s1
inactive: NCI-H23 lung 103% | NCI-H322M lung 92.1% | HOP-62 NSCLC 104% | NCI-H460 lung 94.3% | HOP-92 NSCLC 102% | A549/ATCC NSCLC 105% | 786-0 renal 102% | COLO 205 colon 119% | DU-145 prostate 113% | K-562 leukemia 94.1% | MALME-3M melanoma 106% | MDA-MB-231 breast 99.8% | RXF 393 renal 104% | SF-268 CNS 101% | SF-295 CNS 114% | SF-539 CNS 94.1% | UACC-257 melanoma 111% | M14 melanoma 107% | HCT-15 colon 99%

COc1cc(C2C(C#N)=C(N)OC3=C2C(=O)c2ccccc2C3=O)cc(OC)c1O (stereo not drawn)
inactive: NCI-H23 lung 32.5% | NCI-H322M lung 47.7% | HOP-62 NSCLC 34.2% | NCI-H460 lung 12.7% | HOP-92 NSCLC 43.7% | A549/ATCC NSCLC 52.3% | 786-0 renal 35.4% | COLO 205 colon 44.6% | DU-145 prostate 17.8% | MALME-3M melanoma 54.7% | MDA-MB-231 breast 57.1% | SF-268 CNS 42.2% | SF-295 CNS 29.3% | UACC-257 melanoma 55.9% | M14 melanoma 21.1% | HCT-15 colon 23.6%
active: SF-539 CNS 0.132%

CN(C)/C=C1\SC(=Nc2ccc(Cl)cc2)NC1=O
inactive: NCI-H23 lung 103% | NCI-H322M lung 108% | HOP-62 NSCLC 114% | NCI-H460 lung 102% | HOP-92 NSCLC 102% | A549/ATCC NSCLC 100% | 786-0 renal 99.8% | COLO 205 colon 119% | DU-145 prostate 108% | K-562 leukemia 101% | MALME-3M melanoma 103% | MDA-MB-231 breast 92.7% | RXF 393 renal 100% | SF-268 CNS 101% | SF-295 CNS 101% | SF-539 CNS 96% | UACC-257 melanoma 101% | M14 melanoma 109% | HCT-15 colon 103%

CCOC(=O)CSc1c(-c2ccccc2)c2cc(Cl)ccc2[nH]c1=O
inactive: NCI-H23 lung 101% | NCI-H322M lung 94.9% | HOP-62 NSCLC 94.5% | NCI-H460 lung 101% | HOP-92 NSCLC 100% | A549/ATCC NSCLC 102% | 786-0 renal 97.1% | COLO 205 colon 110% | DU-145 prostate 103% | K-562 leukemia 84.1% | MALME-3M melanoma 114% | MDA-MB-231 breast 104% | RXF 393 renal 103% | SF-268 CNS 102% | SF-295 CNS 69.6% | SF-539 CNS 107% | UACC-257 melanoma 120% | M14 melanoma 104% | HCT-15 colon 91.7%

CCOC(=O)c1cc2c(n1Cc1ccccc1OC)-c1oncc1CCC2
active: COLO 205 colon 2.53% | RXF 393 renal 5.36% | SF-539 CNS 3.92%
inactive: NCI-H23 lung 45.3% | NCI-H322M lung 86% | HOP-62 NSCLC 45.3% | NCI-H460 lung 18.4% | HOP-92 NSCLC 57% | A549/ATCC NSCLC 36.6% | 786-0 renal 49.6% | DU-145 prostate 33.2% | K-562 leukemia 10.5% | MALME-3M melanoma 20.7% | MDA-MB-231 breast 53% | SF-268 CNS 57.6% | SF-295 CNS 17% | UACC-257 melanoma 50.4% | M14 melanoma 35% | HCT-15 colon 30.9%

Cc1c(C(=O)OCCO)cc(-c2ccc(Cl)cc2)n1-c1ccc(Cl)cc1Cl
inactive: NCI-H23 lung 77.6% | NCI-H322M lung 84.3% | HOP-62 NSCLC 89.2% | NCI-H460 lung 37.7% | HOP-92 NSCLC 91.1% | A549/ATCC NSCLC 47.6% | 786-0 renal 94.1% | DU-145 prostate 62.9% | K-562 leukemia 33% | MALME-3M melanoma 76.2% | MDA-MB-231 breast 74.2% | RXF 393 renal 62.8% | SF-268 CNS 70.4% | SF-295 CNS 75.3% | SF-539 CNS 77.5% | UACC-257 melanoma 82% | M14 melanoma 55.6% | HCT-15 colon 53.6%

COc1cc2nc(NC3CCC3)nc(NC3CCN(C(C)C)CC3)c2cc1OC
active: A549/ATCC NSCLC 4.73% | K-562 leukemia 0.162% | MALME-3M melanoma -4.44% | MDA-MB-231 breast -2.38% | RXF 393 renal -16.9% | SF-539 CNS 5.1% | UACC-257 melanoma -59.9% | M14 melanoma -65.8%
inactive: NCI-H23 lung 92.2% | NCI-H322M lung 89.2% | HOP-62 NSCLC 81.5% | NCI-H460 lung 58.3% | HOP-92 NSCLC 26% | 786-0 renal 68% | DU-145 prostate 57.1% | SF-268 CNS 77.9% | SF-295 CNS 96.6% | HCT-15 colon 67.7%

CN1CCN(Cc2ccc(NC(=O)c3cncc(C#Cc4nc(N)nc5[nH]ncc45)c3)cc2C(F)(F)F)CC1
active: K-562 leukemia 4.75%
inactive: NCI-H23 lung 102% | NCI-H322M lung 114% | HOP-62 NSCLC 122% | NCI-H460 lung 112% | HOP-92 NSCLC 77.8% | A549/ATCC NSCLC 103% | 786-0 renal 111% | COLO 205 colon 21.6% | DU-145 prostate 74.7% | MALME-3M melanoma 68.6% | MDA-MB-231 breast 100% | RXF 393 renal 79.2% | SF-268 CNS 102% | SF-295 CNS 108% | SF-539 CNS 104% | UACC-257 melanoma 83.1% | M14 melanoma 89.4% | HCT-15 colon 97.8%
